Measured values reported in PubChem BioAssay (Tox21).
Inconclusive results are not listed. Entries that show only a call come without a potency. Calls of active or inactive are those of the source. Calls follow the shape of the dose curve; as a rule, active = well fitted inhibition curve with a large enough effect in the signal ratio in the repeat runs (not every such curve was filed as active); inconclusive = weak or mixed curves, or effect the other way; inactive = flat fitted curve, though single readings scatter; the % refers to the signal ratio.

Test: cAMP Responsive Elements (CRE) small molecule antagonists, cell-based qHTS assay (AID 1963591)
Conditions: CRE-bla HEK293T, beta-lactamase FRET ratio; series mostly up to 92.4 µM
Text: U.S. Tox21 Program National Center for Advancing Translational Sciences [NCATS] Division of Preclinical Innovation [DPI] U.S. Environmental Protection Agency [EPA] National Institutes of Environmental Health Sciences [NIEHS] National Toxicology Program [NTP] U.S. Food and Drug Administration [FDA] Tox21 Assay Overview: CREB (cyclic-AMP Responsive Element Binding Protein) is a cellular transcription factor. It binds to certain DNA sequences called cAMP Responsive Elements (CRE) and regulates the transcription of the genes. […] This cell line can be used to find agonists/antagonists of the cyclic AMP signaling pathway. The activation of the report gene under culture conditions can be detected by fluorescence intensity. This cell line has been used to screen the Tox21 10K compound library to […].
Tox21 Assay Protocol Summary: CRE-bla Hek 293T cells were suspended in assay medium (DMEM containing 10% dialyzed FBS, 0.1 mM NEAA, 1 mM sodium pyruvate and 25 mM HEPES) and dispensed at 2,000 cells/4 uL /well into 1536-well black wall/clear bottom plates using a Multidrop Combi (ThermoFisher Scientific, Waltham, MA) dispenser. After the assay plates were incubated at 37 C/5% CO2 for 18 hrs, 23 nL of compounds dissolved in DMSO, positive controls or DMSO only was transferred to the assay plate by a pintool workstation (Kalypsys, San Diego, CA), followed by addition of 1 […] uL of 1.25uM NKH477 (0.25 uM as final concentration) in assay medium using a Flying Reagent Dispenser (Aurora Discovery, San Diego, CA). The plates were incubated at 37 C and 5% CO2 for 3 hrs. Then 1 uL of LiveBLAzer B/G FRET substrate (Invitrogen, Carlsbad, CA) was added to each well using Bioraptr Flying Reagent Dispenser (FRD, Aurora Discovery, San Diego, CA). The plates were incubated at room temperature for 2 h.

Row | Structure (SMILES) | Potency
1 | CC1CN1 (stereo not given) | inactive
2 | Clc1cccc(Cl)c1 | inactive
3 | NCCc1ccc(O)cc1 | inactive
4 | CC(C)OC(=O)Cc1ccccc1 | inactive
5 | Oc1c(Br)cc(Br)cc1Br | inactive
6 | CC1CC(CC2CCC(N)C(C)C2)CCC1N (stereo not given) | inactive
7 | CC(C)(C)OOC(C)(C)C | inactive
8 | O=C(O)COc1ccccc1 | inactive
9 | CNC(=O)Oc1ccccc1OC(C)C | inactive
10 | CC1(C)CC(=O)CC(C)(C)N1[O] | inactive
11 | N#CS | inactive
12 | O=C(O)CCCc1ccc(N(CCCl)CCCl)cc1 | inactive
13 | CC(O)CN1CCN(CC(=O)[O-])CCN(CC(=O)[O-])CCN(CC(=O)[O-])CC1.[Gd+3] (stereo not given) | inactive
14 | NCc1cccnc1 | inactive
15 | Nc1nc(N)nc(Cl)n1 | inactive
16 | CCCCCCn1cc[n+](C)c1 | inactive
17 | c1ccc(CN2CCNCC2)cc1 | inactive
18 | COS(=O)(=O)OC | inactive
19 | O=C(Cl)C(Cl)Cl | inactive
20 | COP(=S)(OC)Oc1ccc(S(=O)(=O)N(C)C)cc1 | inactive

Row | Structure (SMILES) | Potency
21 | C=CC(=O)OCC(CC)CCCC (stereo not given) | inactive
22 | Cc1ccc2ccccc2c1 | inactive
23 | CC[n+]1ccccc1 | inactive
24 | Cl/C=C/CCl | inactive
25 | CC1=C(C(=O)Nc2ccccc2)SCCO1 | inactive
26 | c1ccc(OP(Oc2ccccc2)Oc2ccccc2)cc1 | inactive
27 | CCOP(=S)(OCC)SCSc1cc(Cl)ccc1Cl | inactive
28 | [N-]=[N+]=[N-] | inactive
29 | CCN(CCO)CCO | inactive
30 | N#CN=C(N)N | inactive
31 | C[N+](=O)[O-] | inactive
32 | CC(C)(Cl)Cl | inactive
33 | Nc1cc(Cl)cc(C(=O)O)c1Cl | inactive
34 | O=C(Nc1ccc(Br)cc1)c1cc(Br)cc(Br)c1O | inactive
35 | CCCCCCCCCCBr | inactive
36 | CCCCC(CC)COC(=O)c1ccc(C(=O)OCC(CC)CCCC)c(C(=O)OCC(CC)CCCC)c1 (stereo not given) | inactive
37 | Cn1c(N)nc2c3cccnc3ccc21 | inactive
38 | C1CS1 | inactive
39 | Nc1nc(N)nc(NC2CC2)n1 | inactive
40 | CCN(C)N=O | inactive
